Screening data: PubChem, National Center for Advancing Translational Sciences (NCATS)
CHX counter – Cycloheximide Counterscreen for Small Molecule Inhibitors of Shiga Toxin. cell reporter, cycloheximide protein synthesis inhibition counterscreen. 300,000 tested, 12% active. max response, %; in the data active = max response mostly above about 13%, no sharp cut-off; inactive = mostly below about 14%; also: read at 38.3 µM for the half of the compounds with a filed dose; 0% is about no effect
FMDV antiviral – High Throughput Screening for Foot and Mouth Disease Virus Antivirals | Potency, µM (titrated, usually from 57.9 µM), for inactives: at the highest dose activity change, negative = inhibition, hits mostly inhibitors | 410,000 tested, 1.2% active | FMDV antiviral cell-based qHTS | AID 1159524, 2015; calls by dose curve; tested in HEK293T cells; also: read-out not given here; potency is read from the fitted curve at half-maximal effect; % is scaled to controls: 0 for no effect and ±100 for the full control effect; nearly all actives have a fitted effect of over 45% in size
Sm TGR inh – qHTS Assay for the Inhibitors of Schistosoma Mansoni Peroxiredoxins. Schistosoma mansoni thioredoxin glutathione reductase (TGR), Q962Y6. purified TGR, DTNB reduction, TNB absorbance 405 nm. Potency, µM (titrated, usually from 114 µM), for the others: top-dose activity change, negative = inhibition, usual class: inhibitors. 360,000 tested, 3% active; active = well fitted inhibition curve with a large enough effect; inconclusive = small, poorly fitted or top-dose-only effect; inactive = no such curve, though single readings can be large or run the other way; also: potency is read from the fitted curve at half-maximal effect; % is scaled to controls: 0 for no effect and ±100 for the full control effect; nearly all actives have a fitted effect of over 60% in size
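TGR 20 nM + NADPH 100 uM (dispensed conc.), cpd preinc 15 min RT; start with NADPH (500 uM addition) then DTNB (15 mM addition). Kinetic TNB absorbance, 405 nm filter. Four-parameter Hill fit across titration.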
Shiga toxin inh – A qHTS for Small Molecule Inhibitors of Shiga Toxin; Vero cells, Shiga toxin protein synthesis inhibition reporter; inhibition, % at 38.7 µM; 290,000 tested, 9.2% active; in the data active = inhibition mostly above about 28%, no sharp cut-off; inactive = mostly below about 43%; also: 0% is about no effect
* marks the source's active call; other numbers are inactive results; ? = inconclusive; nt = not tested or not shown; ! = not confirmed by another sample; [ ] = another dose, or the depositor's remark. An excerpt weighted towards active compounds, which were near 12% of everything screened.

SMILES	CHX counter	FMDV antiviral	Sm TGR inh	Shiga toxin inh
COc1ccc(C2=NN(CN3C(=O)C(=O)c4ccccc43)C(c3cccc([N+](=O)[O-])c3)C2)cc1 (centres undefined)	13*	-7%	4%	117*
O=C(CCc1ccccc1)Nc1ccncc1	0	3%	31%	2
CCOC(=O)c1ccn(-c2nc(-c3cccc(OC)c3)cc(C(F)(F)F)n2)n1	nt	?	-5%	nt
Cc1cc2nc(-c3ccc(NC(=O)C(C)C)cc3)oc2cc1C	54*	31%	6%	80*
Cc1ccccc1/C=C/C(=O)N1CCOCC1	31*	9%	4%	66*
COCCCn1c(=O)c2sccc2n2c(CCCC(=O)Nc3ccc(F)c(F)c3)nnc12	nt	-17%	-6%	nt
CCCCOc1ccc(Cn2c(=O)sc3ccccc32)cc1OC	nt	3%	1%	nt
CC(=O)c1c(-c2ccccc2)[nH]c2ccccc12	-1	0%	-18%	nt
CCCc1ccc(C(=O)NNc2cccc(C)c2)cc1	29*	27%	0%	46*
FC(F)(F)c1ccccc1NC(=S)Nc1cccc(Cl)c1	-6	-12%	25µM*	-3
Cc1cc(C)c(OCC(=O)Nc2ccc3c(c2)OCO3)cc1C	21*	48%	-8%	16
COc1cccc(NC(=O)Cn2c(=O)n(Cc3ccc(F)cc3)c(=O)c3sc4ccccc4c32)c1	nt	0%	0%	nt
CC(=O)c1ccc(NC(=O)c2cccs2)cc1	54*	nt	-24%	125*
COc1ccc(OC)c(NC(=O)c2cc(S(=O)(=O)NCc3ccco3)ccc2F)c1	47*	24%	1%	58*
COc1cccc(CNc2ccc3c(c2)CCC3)c1	118*	nt	-17%	153*
CC(=O)N1N=C(c2cccs2)CC1c1cccs1 (centres undefined)	-3	-10%	-8%[57.1 µM]	12
CCN(CC)C(=O)c1cc(-c2ccc(Cl)cc2)on1	nt	86%	-7%	nt
Cc1ccc(NC(=O)Cn2c(=O)n(Cc3ccccc3)c(=O)c3sc4ccccc4c32)cc1	nt	-9%	0%	nt
O=C(O)c1ccc(N/N=C/C2=Cc3ccccc3OC2)cc1	41*	13%	?	73*
COc1ccc(-c2nc(CS(=O)CC(=O)NC3CCCCCC3)c(C)o2)cc1 (centres undefined)	6	33%	40µM*	-4
Cc1ccc(Cn2c(=O)n(-c3ccc(C)c(C)c3)c(=O)c3c(C)c(C)sc32)cc1	nt	-23%	6%	nt
O=C(Cc1ccccc1[N+](=O)[O-])NCc1ccc(Cl)cc1Cl	44*	19%	-4%	87*
COCc1nc2ccccc2n1Cc1ccccc1	20*	38%	-23%	17
O=C(Nc1ccc2c(c1)CCC2)c1ccc(F)c(S(=O)(=O)N2CCOCC2)c1	27*	-26%	-18%	36*
CC(C)(C)c1ccc(C(=O)CCCSC2=C(C#N)C(c3ccco3)C3=C(CCCC3=O)N2)cc1 (centres undefined)	4	-3%	40µM*	-2
SMILES	CHX counter	FMDV antiviral	Sm TGR inh	Shiga toxin inh
CCC(C)c1ccccc1NC(=O)COC(=O)c1ccc(N2CCCC2)c([N+](=O)[O-])c1 (centres undefined)	-2	-10%	-11%	-13
COc1ccc(N2CCCC2)c(NC(=O)COc2ccccc2)c1	-3	-17%	-32%	-11
COc1ccc(C2=NN(C(=O)c3ccc(Cl)c([N+](=O)[O-])c3)C(c3ccccc3)C2)cc1 (centres undefined)	-4	0%	0%	-11
CCCCC(=O)Nc1ccc2oc(-c3cccnc3)nc2c1	31*	13%	-1%	60*
CC1=NC(=O)C(N=Nc2ccccc2)N1c1ccccc1 (centres undefined)	29*	35%	0%	52*
CC(=O)Nc1ccc(C)c([N+](=O)[O-])c1	-3	22%	-3%	45
COc1ccc(CN=C2NC(=O)CC(C(=O)Nc3ccc(F)cc3)S2)cc1 (centres undefined)	-2	9%	-17%	12
COc1ccc(NC(=O)c2ccc(NC(=O)c3cccnc3)cc2)cc1	nt	-15%	nt	nt
CCOC(=O)c1cc(-c2ccc(OC)cc2)n(CCC(=O)Nc2cccc(C(C)=O)c2)c1C	nt	-9%	-1%	nt
CCCOc1ccc(CNC(=O)Cn2cc3c(n2)-c2c(oc(C(=O)N4CCOCC4)c2C)CC3)cc1	nt	?	-4%	nt
O=C(Nc1ccc(C(F)(F)F)cc1)C1(c2ccccc2)CC1	12*	9%	0%	18
COc1ccc(-c2nc(Cn3c(SCc4ccccc4F)nc4ccncc43)c(C)o2)cc1OC	nt	-22%	-1%	nt
CCCCCCCCCCCCCCCC[n+]1ccccc1	nt	16µM*!	nt	nt
